In publication PMC7862700, “An all-to-all approach to the identification of sequence-specific readers for epigenetic DNA modifications on cytosine”:

Key:
Assay in all cases: DAPPL (digital affinity profiling via proximity ligation, sequencing); 10 mM Tris-HCl pH 7.5, 50 mM NaCl, 1 mM DTT, 4% glycerol, room temperature, 30 min; GST-TFs on glutathione beads, 16-mer random dsDNA library, 0.1% formaldehyde crosslink after washing; high values mean tight binding
Conditions in all cases: protein: recombinant; tags: N-terminal GST; dsDNA, one strand shown
FLI1 = biological target: T1, FLI1 (Homo sapiens, UniProt Q01543 1-452)
T1 sequence: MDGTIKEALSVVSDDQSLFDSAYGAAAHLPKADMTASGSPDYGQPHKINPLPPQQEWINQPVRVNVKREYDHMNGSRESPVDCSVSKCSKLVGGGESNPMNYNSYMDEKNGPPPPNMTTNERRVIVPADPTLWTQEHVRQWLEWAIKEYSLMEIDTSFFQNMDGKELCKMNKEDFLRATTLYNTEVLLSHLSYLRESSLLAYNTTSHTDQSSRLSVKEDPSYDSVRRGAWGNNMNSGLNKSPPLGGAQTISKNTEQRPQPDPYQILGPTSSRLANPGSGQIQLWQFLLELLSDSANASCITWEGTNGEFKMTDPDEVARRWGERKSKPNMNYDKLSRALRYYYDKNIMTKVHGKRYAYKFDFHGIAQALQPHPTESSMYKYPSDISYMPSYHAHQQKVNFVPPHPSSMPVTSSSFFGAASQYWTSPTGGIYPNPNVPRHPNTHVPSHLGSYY
In short: (§1)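 Human transcription factors fused to GST were expressed in yeast, captured on glutathione beads, given DNA barcodes and pooled with a GST-only negative control. Pools were incubated with 200 nmole of a 16-mer random double-stranded DNA library in Tris/NaCl/DTT/glycerol buffer at room temperature for 30 min. They were then washed, crosslinked with 0.1% formaldehyde, proximity-ligated (BsaI/T4 ligase, 1 h, 37 °C), PCR-amplified and sequenced on an Illumina NextSeq500. Binding signal is each 6-mer's read frequency for a factor divided by its frequency for the GST control.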

ELK1 = biological target: T2, ELK1 (Homo sapiens, UniProt P19419 1-428)
T2 sequence: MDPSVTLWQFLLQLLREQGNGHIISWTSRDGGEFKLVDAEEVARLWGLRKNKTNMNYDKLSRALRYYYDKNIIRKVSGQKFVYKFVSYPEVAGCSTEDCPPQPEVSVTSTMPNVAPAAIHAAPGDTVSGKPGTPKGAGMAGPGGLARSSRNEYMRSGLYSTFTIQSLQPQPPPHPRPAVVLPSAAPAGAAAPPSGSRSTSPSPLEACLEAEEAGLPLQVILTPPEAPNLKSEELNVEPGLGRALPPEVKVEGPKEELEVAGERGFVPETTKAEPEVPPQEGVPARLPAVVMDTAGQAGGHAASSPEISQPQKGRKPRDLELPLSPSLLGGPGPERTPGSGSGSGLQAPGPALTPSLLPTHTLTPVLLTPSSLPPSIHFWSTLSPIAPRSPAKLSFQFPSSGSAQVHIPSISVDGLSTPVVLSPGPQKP
In short: as §1

GABPA = biological target: T3, GABPA (Homo sapiens, UniProt Q06546 1-454)
T3 sequence: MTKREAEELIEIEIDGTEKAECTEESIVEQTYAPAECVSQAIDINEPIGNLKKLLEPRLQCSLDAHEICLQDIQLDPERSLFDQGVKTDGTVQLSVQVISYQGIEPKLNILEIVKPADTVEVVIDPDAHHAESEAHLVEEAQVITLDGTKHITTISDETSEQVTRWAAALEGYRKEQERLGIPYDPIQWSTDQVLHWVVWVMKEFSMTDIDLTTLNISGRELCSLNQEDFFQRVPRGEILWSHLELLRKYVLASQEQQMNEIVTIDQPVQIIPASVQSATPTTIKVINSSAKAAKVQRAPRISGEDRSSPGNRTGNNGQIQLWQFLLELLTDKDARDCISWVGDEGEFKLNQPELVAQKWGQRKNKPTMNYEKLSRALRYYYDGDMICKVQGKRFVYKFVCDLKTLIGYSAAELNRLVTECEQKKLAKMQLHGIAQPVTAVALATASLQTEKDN
In short: as §1

ERG = biological target: T4, ERG (Homo sapiens, UniProt P11308 1-479)
T4 sequence: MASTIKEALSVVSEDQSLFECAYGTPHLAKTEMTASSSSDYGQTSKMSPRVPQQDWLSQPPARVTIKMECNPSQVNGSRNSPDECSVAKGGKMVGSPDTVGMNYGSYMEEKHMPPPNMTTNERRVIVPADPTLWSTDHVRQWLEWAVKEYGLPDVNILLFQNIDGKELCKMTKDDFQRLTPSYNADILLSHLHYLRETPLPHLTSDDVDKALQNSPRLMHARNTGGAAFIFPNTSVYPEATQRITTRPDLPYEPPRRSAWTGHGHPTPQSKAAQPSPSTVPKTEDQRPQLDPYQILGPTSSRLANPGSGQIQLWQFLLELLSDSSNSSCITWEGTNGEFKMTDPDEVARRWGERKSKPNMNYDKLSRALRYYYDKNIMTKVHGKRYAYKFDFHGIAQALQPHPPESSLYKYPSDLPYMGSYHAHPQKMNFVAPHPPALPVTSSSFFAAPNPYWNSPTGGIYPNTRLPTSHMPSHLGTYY
In short: as §1

ELF1 = ELF1 (Homo sapiens, UniProt P32519 1-619)
In short: as §1

EHF = biological target: T5, EHF (Homo sapiens, UniProt Q9NZC4 1-300)
T5 sequence: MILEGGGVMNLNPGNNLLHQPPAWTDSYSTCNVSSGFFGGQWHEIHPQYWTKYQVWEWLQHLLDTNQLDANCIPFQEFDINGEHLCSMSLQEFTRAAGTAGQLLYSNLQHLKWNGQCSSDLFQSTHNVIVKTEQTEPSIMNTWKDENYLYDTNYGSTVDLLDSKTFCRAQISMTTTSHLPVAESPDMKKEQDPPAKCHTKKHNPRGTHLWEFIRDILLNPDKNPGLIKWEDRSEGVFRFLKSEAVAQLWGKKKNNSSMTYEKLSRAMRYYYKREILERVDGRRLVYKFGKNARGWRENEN
In short: as §1

SPI1 = SPI1 (Homo sapiens, UniProt P17947 1-270)
In short: as §1

SPIB = SPIB (Homo sapiens, UniProt Q01892 1-262)
In short: as §1

ELK3 = biological target: T6, ELK3 (Homo sapiens, UniProt P41970 1-407)
T6 sequence: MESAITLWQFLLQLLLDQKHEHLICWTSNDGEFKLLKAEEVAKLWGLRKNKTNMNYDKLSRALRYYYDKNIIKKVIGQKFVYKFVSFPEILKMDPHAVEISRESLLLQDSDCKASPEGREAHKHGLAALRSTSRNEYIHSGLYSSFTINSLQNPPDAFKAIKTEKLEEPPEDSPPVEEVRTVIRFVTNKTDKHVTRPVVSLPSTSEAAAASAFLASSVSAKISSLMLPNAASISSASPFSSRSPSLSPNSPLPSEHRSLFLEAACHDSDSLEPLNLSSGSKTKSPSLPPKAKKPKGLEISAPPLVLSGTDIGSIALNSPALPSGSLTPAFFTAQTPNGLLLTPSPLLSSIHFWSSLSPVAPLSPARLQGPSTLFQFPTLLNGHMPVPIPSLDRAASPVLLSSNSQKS
In short: as §1

SPIB, sequence (Q01892 whole entry): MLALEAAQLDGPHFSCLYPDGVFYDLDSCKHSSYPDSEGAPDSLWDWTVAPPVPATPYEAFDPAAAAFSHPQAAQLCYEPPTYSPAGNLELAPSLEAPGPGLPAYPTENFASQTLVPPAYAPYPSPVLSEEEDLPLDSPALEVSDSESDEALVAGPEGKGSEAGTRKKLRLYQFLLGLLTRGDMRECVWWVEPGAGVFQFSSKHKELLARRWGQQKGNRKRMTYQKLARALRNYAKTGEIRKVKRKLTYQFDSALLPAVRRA
ELF1, sequence (P32519 whole entry): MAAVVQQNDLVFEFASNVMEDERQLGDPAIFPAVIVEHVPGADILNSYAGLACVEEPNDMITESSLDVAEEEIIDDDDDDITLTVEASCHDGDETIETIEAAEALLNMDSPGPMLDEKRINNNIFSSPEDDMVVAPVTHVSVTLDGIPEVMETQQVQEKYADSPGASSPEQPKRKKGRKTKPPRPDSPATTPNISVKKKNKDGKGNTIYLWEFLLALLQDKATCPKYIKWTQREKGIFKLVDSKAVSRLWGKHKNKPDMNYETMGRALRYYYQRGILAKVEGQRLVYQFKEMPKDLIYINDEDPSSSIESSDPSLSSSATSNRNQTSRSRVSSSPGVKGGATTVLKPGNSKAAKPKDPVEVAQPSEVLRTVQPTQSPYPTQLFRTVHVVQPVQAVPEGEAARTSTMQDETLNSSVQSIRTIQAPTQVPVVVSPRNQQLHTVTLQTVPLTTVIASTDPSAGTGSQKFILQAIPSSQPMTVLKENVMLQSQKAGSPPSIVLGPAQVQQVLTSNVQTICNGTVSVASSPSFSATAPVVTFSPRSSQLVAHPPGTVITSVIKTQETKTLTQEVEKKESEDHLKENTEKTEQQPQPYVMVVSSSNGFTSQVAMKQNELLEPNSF

## TTGTTG
FLI1
  binding signal: 1.03 fold enrichment (6-mer frequency, TF over GST control)
ELK1
  binding signal: 1.12 fold enrichment (6-mer frequency, TF over GST control)
GABPA
  binding signal: 1.07 fold enrichment (6-mer frequency, TF over GST control)
ERG
  binding signal: 1.1 fold enrichment (6-mer frequency, TF over GST control)
ELF1
  binding signal: 1.14 fold enrichment (6-mer frequency, TF over GST control)
EHF
  binding signal: 1.12 fold enrichment (6-mer frequency, TF over GST control)
SPI1
  binding signal: 1.15 fold enrichment (6-mer frequency, TF over GST control)
SPIB
  binding signal: 1.05 fold enrichment (6-mer frequency, TF over GST control)
ELK3
  binding signal: 1.12 fold enrichment (6-mer frequency, TF over GST control)

## CTATTG
FLI1
  binding signal: 1.33 fold enrichment (6-mer frequency, TF over GST control)
ELK1
  binding signal: 1.33 fold enrichment (6-mer frequency, TF over GST control)
GABPA
  binding signal: 1.31 fold enrichment (6-mer frequency, TF over GST control)
ERG
  binding signal: 1.3 fold enrichment (6-mer frequency, TF over GST control)
ELF1
  binding signal: 1.37 fold enrichment (6-mer frequency, TF over GST control)
EHF
  binding signal: 1.28 fold enrichment (6-mer frequency, TF over GST control)
SPI1
  binding signal: 1.26 fold enrichment (6-mer frequency, TF over GST control)
SPIB
  binding signal: 1.2 fold enrichment (6-mer frequency, TF over GST control)
ELK3
  binding signal: 1.23 fold enrichment (6-mer frequency, TF over GST control)

## CCAATG
FLI1
  binding signal: 1.14 fold enrichment (6-mer frequency, TF over GST control)
ELK1
  binding signal: 1.11 fold enrichment (6-mer frequency, TF over GST control)
GABPA
  binding signal: 1.14 fold enrichment (6-mer frequency, TF over GST control)
ERG
  binding signal: 1 fold enrichment (6-mer frequency, TF over GST control)
ELF1
  binding signal: 1.15 fold enrichment (6-mer frequency, TF over GST control)
EHF
  binding signal: 1.03 fold enrichment (6-mer frequency, TF over GST control)
SPI1
  binding signal: 1.08 fold enrichment (6-mer frequency, TF over GST control)
SPIB
  binding signal: 1.15 fold enrichment (6-mer frequency, TF over GST control)
ELK3
  binding signal: 1.08 fold enrichment (6-mer frequency, TF over GST control)
